# SW480 rereplic – A quantitative high throughput screen for small molecules that induce DNA re-replication in SW480 colon adenocarcinoma cells | SW480 DNA re-replication, Hoechst DNA content imaging, 48 h | Potency, µM (titrated, usually from 46.1 µM), for the others: at the highest dose re-replication activation, actives largely listed as activators | 340,000 tested, 1.8% active | AID 624297, 2012; also: % of control where 0% means no effect; nearly all actives have a fitted effect of over 55% in size
#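 First, 250 cells per well were seeded. Next, compound or vehicle (23 nL) was pinned in, plates sat 48 hr at 37 C. Finally Hoechst was added for 40 min before fluorescence scanning.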
# ELG1 repair inh – qHTS screen for small molecules that inhibit ELG1-dependent DNA repair in human embryonic kidney (HEK293T) cells expressing luciferase-tagged ELG1. HEK293T ELG1-luciferase reporter, luminescence, 16 h; DNA damage induced by 5-fluorouridine. Potency, µM (titrated, usually from 46.1 µM), for the others: at the top dose activity change, negative = inhibition, most hits filed as inhibitors. 330,000 tested, 2.3% active. AID 504467, 2011; also: % is scaled to controls: 0 for no effect and ±100 for the full control effect; nearly all actives have a fitted effect of over 55% in size
#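 Luminescence from the luciferase reporter, measured 30 min after ONE-Glo reagent at room temperature, was the read-out. Beforehand, 2,000 cells per well were exposed for 16 hr at 37 °C to 5-fluorouridine together with compound or vehicle.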
# MCF10A rerep – A quantitative high throughput screen for small molecules that induce DNA re-replication in MCF 10a normal breast cells | MCF 10A DNA re-replication, Hoechst nuclear intensity, 48 h | Potency, µM (doses to about 46.1 µM), for the others: at the top dose activity, positive = re-replication, hits mostly activators | 350,000 tested, 2.9% active | AID 624296, 2012; also: % of control where 0% means no effect; nearly all actives have a fitted effect of over 50% in size
# VP16 counter – VP16 counterscreen qHTS for inhibitors of ROR gamma transcriptional activity; Drosophila S2 Gal4-VP16 UAS-luciferase, luminescence, 20 h; Potency, µM (highest dose often 53.6 µM), without a hit: at the top dose activity, negative = inhibition, usual class: inhibitors; 310,000 tested, 3.5% active; AID 2546, 2010;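 also: Gal4-VP16 expression switched on by copper sulfate through the metallothionein promoter; % is scaled to controls: 0 for no effect and ±100 for the full control effect; nearly all actives have a fitted effect of over 50% in size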
# RORgamma inh – qHTS for inhibitors of ROR gamma transcriptional activity; AID 2551, 2010; Drosophila S2 Gal4-RORgamma UAS-luciferase reporter, 20 h; Nuclear receptor ROR-gamma (Mus musculus), P51450; Potency, µM (doses to about 53.6 µM), for inactives: at the highest dose activity change, negative = inhibition, actives largely listed as inhibitors; 310,000 tested, 5.4% active; also: % is scaled to controls: 0 for no effect and ±100 for the full control effect; nearly all actives have a fitted effect of over 60% in size
# Target sequence (P51450 whole entry, looked up, the tested form may be a part): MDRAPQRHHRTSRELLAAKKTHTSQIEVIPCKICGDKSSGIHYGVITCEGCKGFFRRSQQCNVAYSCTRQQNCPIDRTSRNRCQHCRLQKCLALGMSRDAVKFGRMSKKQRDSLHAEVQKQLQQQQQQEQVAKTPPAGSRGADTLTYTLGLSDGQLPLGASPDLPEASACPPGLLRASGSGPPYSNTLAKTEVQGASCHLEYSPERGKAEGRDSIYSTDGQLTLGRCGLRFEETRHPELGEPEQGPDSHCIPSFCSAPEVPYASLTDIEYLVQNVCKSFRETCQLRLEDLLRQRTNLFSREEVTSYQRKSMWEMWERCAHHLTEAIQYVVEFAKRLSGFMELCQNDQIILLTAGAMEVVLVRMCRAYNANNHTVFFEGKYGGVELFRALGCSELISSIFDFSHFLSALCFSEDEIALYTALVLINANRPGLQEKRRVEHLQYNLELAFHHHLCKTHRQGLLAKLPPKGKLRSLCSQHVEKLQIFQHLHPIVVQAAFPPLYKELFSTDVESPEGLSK
#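 Luciferase reporter read in Schneider cells carrying Gal4-RORγ (mouse) and UAS-Photinus luciferase; cells given compound 1 h before 700 uM copper sulfate induction, then incubated 20 h at ambient temperature.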
# * marks the source's active call; other numbers are inactive results; u = inconclusive; x = not tested or not shown; [ ] = another dose, or the depositor's remark. A selection: hits, their analogues and other compounds. The true share with any hit is near 10%. Calls follow the shape of the dose curve; as a rule, active = well fitted curve in the direction sought with a large enough effect; inconclusive = small, poorly fitted or top-dose-only effect, or another doubt; inactive = no such curve, though single readings can be large; an effect the other way counts as inactive or inconclusive. Potency is read from the fitted curve at half-maximal effect.
SMILES,SW480 rereplic,ELG1 repair inh,MCF10A rerep,VP16 counter,RORgamma inh
O=C(O)c1cc(O)c2c(c1)[C@H]([C@H]1c3cc(C(=O)O)cc(O)c3C(=O)c3c(O[C@@H]4OC(CO)C(O)C(O)C4O)cccc31)c1cccc(O[C@@H]3OC(CO)C(O)C(O)C3O)c1C2=O (some centres not stated),-3%,x,-7%,-19%,-36%
O=c1oc2ccc3ccccc3c2cc1-c1nnc(-c2ccccc2)o1,1%,u,1µM*,20%,-19%
Cn1cnc([N+](=O)[O-])c1S(=O)(=O)c1cccc(Cl)c1,5.8µM*,u,3.7µM*,5µM*,2.8µM*
Oc1cc2ccccc2cc1-c1n[nH]c(=S)o1,1%,u,9%,-1%,-35%
CCOc1cc(C=O)cc(Cl)c1OCC(N)=O,-18%,7%,28%,1%,2%
O=C(Nc1nc2ccc(S(=O)(=O)N3CCCC3)cc2s1)c1ccccn1,9%,21µM*,-2%,u,2.8µM*
Cc1cc(Cl)ccc1Oc1ncc(-c2ccc(Cl)cc2)cn1,3%,-6%,26%,-3%,13%
CCOC(=O)c1sc(NC(=O)C(C)(C)C)cc1C,2%,u,6%,0%,23%
COC(c1ccccc1)c1nnc(CCC(=O)NCc2cccc(-n3cccn3)c2)o1 (configuration not stated),-4%,-2%,4%,-12%,16%
O=C(NC1CCCCC1)c1ccc(S(=O)(=O)N2CCCCC2)cc1,-1%,-23%,10%,3%,13%
COc1ccc(NC(=O)N2CC[C@@]3(CCCN(C(=O)c4cc(C(F)(F)F)cc(C(F)(F)F)c4)C3)C2)cc1,x,x,x,-5%,u
CC[C@@]1(C(=O)OC)N[C@H](CN(C)C(=O)COC)[C@@H]2C(=O)N(Cc3ccccc3)C(=O)[C@@H]21,7%[9.22 µM],16%,3%,x,x
COc1ccc(C)cc1Nc1n[n+](-c2ccccc2)c(-c2c(Cl)cccc2Cl)s1,u,-15%,u,16µM*,7.1µM*
O=c1oc(CCO)cc2ccccc12,-26%,9%,4%,x,x
CNC(=S)NCCc1ccc(OC)cc1,-5%,5%,12%,6%,u
CC1CN(C(=S)Nc2cccc(Cl)c2)CC(C)O1 (configuration not stated),-8%,-14%,-1%,u,u
Cc1cc(C)c(S(=O)(=O)N(C2=NCCS2)S(=O)(=O)c2c(C)cc(C)cc2C)c(C)c1,1%,14%,6%,-8%,16µM*
COC(=O)[C@@]12OC[C@]34[C@H]([C@@H](O)[C@@H]1O)[C@@]1(C)C(=O)C(O[C@@H]5OC(CO)[C@@H](O)[C@@H](O)[C@@H]5O)=C[C@@H](C)[C@@H]1C[C@H]3OC(=O)[C@H](OC(=O)/C=C(\C)C(C)(C)OC(C)=O)[C@@H]24 (some centres not stated),-6%,6.5µM*,23%,x,x
Cc1ccc(O)c(N=Cc2cc(Cc3ccccc3)cc([N+](=O)[O-])c2O)c1,-8%,u,u,-17%[10 µM],13µM*
COc1ccc(N=C2SC(CC(=O)Nc3ccccc3F)C(=O)N2Cc2ccco2)cc1 (configuration not stated),x,23µM*,4%,-9%,u
O=C(N/N=C/c1ccccc1F)c1cccc(NC(=O)c2ccccc2Cl)c1,3%,4%,u,-4%,16%
O=C(O)CC1(CC(=O)Nc2ccc(Cl)cc2C(=O)c2ccccc2)CCCC1,-4%,12%,22%,-3%,5%
O=C(N/N=C/c1cn[nH]c1-c1ccc(Cl)cc1)c1ccc([N+](=O)[O-])cc1,18%,-17%,-11%,u,10µM*
COc1cc2c(cc1OC)CN(C(=O)/C=C/c1cccs1)CC2,13µM*,10%,4.1µM*,0%,-2%
COc1cccc(/C=N/NC(=O)c2cc3cc([N+](=O)[O-])ccc3s2)c1O,1.8µM*,u,u,2.5µM*,1.4µM*
SMILES,SW480 rereplic,ELG1 repair inh,MCF10A rerep,VP16 counter,RORgamma inh
Cc1ccc(C(=O)CSc2nnc(-c3ccccc3)n2-c2ccccc2)o1,3%,u,u,19%,1%
N=c1oc2cc(O)ccc2cc1C(=O)Nc1nc2ccccc2s1,2.9µM*,u,8.2µM*,4%,-2%[10 µM]
COCCN(CC(=O)NC1CCCCC1)C(=O)/C=C/C(=O)c1ccc(OC)cc1O,u,16%,6.5µM*,4%,-7%
COc1cccc(C(c2nnnn2Cc2ccc(F)cc2)N2CCC(C(N)=O)CC2)c1OC (configuration not stated),1%,3%,5%,16%,5%
COc1ccc(-c2cc(C(=O)Nc3cccc(O)c3)no2)cc1,-9%,u,5%,3.2µM*,1.4µM*
COc1ccc(C(=O)N2CCC3(CCN(CC(C)C)CC3)CC2)cc1,x,x,x,-3%,-5%
CCN(CC)S(=O)(=O)c1cc(C(=O)c2nccn2C)ccc1Cl,-8%,2%,4%,-10%,3%
CSc1ccc(CCNC(=O)C2CCCN(c3ncnc4c3nc3n4CCCCC3)C2)cc1 (configuration not stated),u,8.2µM*,16%,2%,35%
O=C(NC(=S)NCCC1=CCCCC1)c1ccccc1Br,3%,u,u,3.2µM*,3.5µM*
O=C(Nc1ccc(N2CCCC2)c(Cl)c1)c1ccc([N+](=O)[O-])o1,4%,u,2.9µM*,-9%[10 µM],u
COc1ccc(CN2CCN(C(=O)c3cc(-c4cccnc4)nc4ccc(Cl)cc34)CC2)c(OC)c1OC,-2%,9.2µM*,10%,6%,24%
C=CCNC1=C(Cl)C(=O)c2ccccc2C1=O,u,10%,u,u,13µM*
C=CC[C@@H]1C=C[C@H](O/N=C/c2ccc(C(=O)N3[C@H](c4ccc(C)cc4)[C@@H](C)CC[C@H]3C(=O)OC)cc2)[C@@H](CO)O1,u,18µM*,u,-6%,-25%
Cn1nc(C(F)(F)F)c(-c2ccc(Br)cc2)c1NC(=O)Nc1ccc(F)cc1F,-1%,u,21µM*,-2%,u
Brc1ccc(-c2nc(-c3ccccn3)no2)o1,-5%,u,-6%,7.1µM*,u
Cc1c(NC(=O)c2cc(-c3ccc(Cl)cc3)on2)c(=O)n(-c2ccccc2)n1C,-10%,-11%,-1%,5%,15%
CC1CCN(c2ccccc2NC(=S)NC(=O)C(C)(C)C)CC1,28%,3%,u,u,1.6µM*
O=C(CSc1nnc(-c2ccc(F)cc2)o1)Nc1ccc(S(=O)(=O)N2CCCC2)cc1,1%,26%,9%,-7%,4%
CN(C)CC1CC/C(=C\c2ccc(O)cc2)C1=O (configuration not stated),10µM*,x,3.3µM*,x,x
COc1ccc2[nH]c(=O)c(CN(CCO)S(=O)(=O)c3c(C)ccc4nsnc34)cc2c1,14%,-2%,250%[0.0737 µM],0%,-20%
COC(=O)N/N=C/c1cn(CCOc2ccccc2)c2ccccc12,-113%,-13%,2%,17%,u
CN1/C(=C\C(=O)COc2ccc3c(c2)OCO3)C(C)(C)c2ccccc21,u,-28%,13µM*,u,9%
CSc1ccc(S(=O)(=O)N(C)Cc2ccccc2)cc1,-3%,-11%,3%,-14%,43%
COc1ccc(Cl)cc1NC(=O)[C@@]1(CC(=O)O)CC(/C=C/c2ccccc2)=NO1,1%,0%,-4%,-5%,-8%
O=C(CC(=O)Nc1cccc(F)c1)Nc1cccc(F)c1,-10%,14%,-6%,21%,28%
CCOC(=O)[C@H]1[C@H]2COc3cc(OC)ccc3[C@@H]2N2C(=O)c3cc(OC)c(OC)cc3NC(=O)[C@@]12C,-4%,8%,66%,x,x

# Source: PubChem
